# Laboratory results from PubChem BioAssay (EPA / NIEHS).
# Results filed as inconclusive are left out. More than one record can exist for a structure, and the calls need not agree. Calls of active or inactive are those of the source. Rule for the calls, unless noted: active = hit-call score of the fitted dose curve at least 0.9, where 1 is the maximum; inactive = score below 0.9.
# How the values were obtained:
# [1] = CCTE_Harrill_HTTr_Viability_MCF7: CCTE's 6-hour Cell Viability Assessment for the High-Throughput Transcriptomics (HTTr) Platform, in MCF-7 cells cultured in DMEM + 10% fetal bovine serum, Harrill Lab (AID 2284010)
# How it was run: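 Eight-point concentration series, six-hour exposure. Propidium iodide exclusion imaged to assess membrane integrity as a cytotoxicity readout; bidirectional fitting was done with DMSO as negative control and activity baseline.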
# [2] = CCTE_Harrill_HTTr_Apoptosis_MCF7: CCTE's 6-hour Apoptosis Assessment for the High-Throughput Transcriptomics (HTTr) Platform, in MCF-7 cells cultured in DMEM + 10% fetal bovine serum, Harrill Lab (AID 2284011)
# How it was run: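 MCF-7 (DMEM + 10% FBS), 384-well; 8-pt dilution series, 6 h chemical exposure; caspase-3/7 activation via CellEvent Caspase 3/7 Green, HCI; bidirectional fit vs DMSO.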
# [3] = CCTE_Shafer_MEA_acute_spike_number: CCTE's Neural Acute Assay for Total Number of Spikes, Shafer Lab (AID 2284008);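 for AC50: curve fitted for decrease in spike count so AC50 reflects inhibitors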
# How it was run: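 Read-out is the total spike count over 40 min, expressed as percent change from each well's own pre-treatment baseline and fitted in the loss direction against DMSO. Rat cortical neurons were exposed at 0.03-40 uM on DIV 13 or 15.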
# [4] = CCTE_Shafer_MEA_acute_firing_rate_mean: CCTE's Neural Acute Assay for Mean Firing Rate, Shafer Lab (AID 2284009);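 note: analyzed for loss of signal so actives lower firing rate relative to DMSO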
# How it was run: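 Spontaneous spiking of primary rat cortical networks, DIV 13/15, 37 C. Compound 0.03-40 uM, n ≥3 wells; 40 min baseline vs 40 min treated. Endpoint fitted in loss-of-signal direction against DMSO.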
# [5] = CCTE_Harrill_HTTr_CellCount_MCF7: CCTE's Cell Proliferation Assessment for the High-Throughput Transcriptomics (HTTr) Platform, Harrill Lab (AID 2284012; active = hit-call score of the fitted dose curve at least 0.9, where 1 is the maximum;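 note: count of Hoechst-stained nuclei per well by high-content imaging in MCF-7 cells; cells exposed to compound for six hours; intended direction is loss of nuclei count meaning fewer cells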)
# How it was run: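 For this full-screen endpoint, MCF-7 cultures received eight compound dilutions for six hours. Well nuclei counts from Hoechst imaging were analyzed relative to DMSO.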
# [6] = CCTE_Shafer_MEA_acute_burst_number: CCTE's Neural Acute Assay for Single-Electrode Bursts, Shafer Lab (AID 2284013)
# How it was run: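 Burst totals were derived with adaptive spike detection (8x rms threshold) on filtered signals from rat cortical cultures; change relative to pre-treatment baseline after 40-min compound exposure (0.03-40 uM) was fitted in the negative direction against DMSO.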
# [7] = CCTE_Shafer_MEA_acute_burst_duration_mean: CCTE's Neural Acute Assay for Mean Burst Duration, Shafer Lab (AID 2284014);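 note: hits are decreases in mean burst duration relative to DMSO controls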
# How it was run: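 Acute exposure of mature rat cortical networks (DIV 13 or 15) grown on microelectrode arrays to 0.03-40 uM compound. Mean burst duration compared with the 40-min pre-dose baseline over a 40-min post-dose recording at 37 C.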
# [8] = CCTE_Shafer_MEA_acute_per_burst_spike_number_mean: CCTE's Neural Acute Assay for Average Number of Spikes Per Burst, Shafer Lab (AID 2284015);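 note: hits are decreases in mean spikes per burst versus baseline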
# How it was run: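 Read-out: percent change in mean spikes per burst, each well's post-exposure 40-min recording versus its own 40-min baseline. Rat cortical cultures, DIV 13 or 15, compounds 0.03-40 uM; DMSO is negative control, loss-of-signal fitting.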
# [9] = CCTE_Shafer_MEA_acute_interburst_interval_mean: CCTE's Neural Acute Assay for Mean Interburst Interval, Shafer Lab (AID 2284016);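 note: percent change of mean interburst interval versus each well's own pre-dose baseline; curves fitted for decrease in interburst interval relative to DMSO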
# How it was run: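 Rat cortical cultures, DIV 13/15; 20 min equilibration, 40 min baseline, compound 0.03-40 uM, 40 min re-recording, 37 C. Spikes detected at 8x rms noise (300-5000 Hz band-pass). Endpoint: % change in interburst interval, fitted in loss direction vs DMSO.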
# [10] = CCTE_Shafer_MEA_acute_burst_percentage_mean: CCTE's Neural Acute Assay for Percentage of Spikes in a Burst, Shafer Lab (AID 2284017);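 for AC50: curve fitted for loss of signal so potency reflects decreased burst percentage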
# How it was run: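 Rat cortical cultures, DIV 13/15, 37 C. Spikes detected at 8x rms noise (300-5000 Hz band-pass). Burst spikes/total spikes averaged across electrodes per well; % change post- vs pre-treatment (40 min each), loss-of-signal fit vs DMSO.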
compound,measurement,setting,value
O=c1n(CC2CO2)c(=O)n(CC2CO2)c(=O)n1CC1CO1 (configuration not stated),outcome,[1],inactive
same,outcome,[2],inactive
Cn1c(=O)c2c(ncn2C)n(C)c1=O,outcome,[3],inactive
same,outcome,[4],inactive
same,outcome,[1],inactive
same,outcome,[2],inactive
same,outcome,[5],inactive
same,outcome,[6],inactive
same,AC50,[7],30.8 µM (active)
same,AC50,[8],31.8 µM (active)
same,outcome,[9],inactive
same,outcome,[10],inactive
O=P(OC(CCl)CCl)(OC(CCl)CCl)OC(CCl)CCl,outcome,[3],inactive
same,outcome,[4],inactive
same,outcome,[1],inactive
same,outcome,[2],inactive
same,outcome,[5],inactive
same,outcome,[6],inactive
same,outcome,[7],inactive
same,outcome,[8],inactive
same,AC50,[9],24 µM (active)
same,outcome,[9],inactive
same,AC50,[10],23.1 µM (active)
same,outcome,[10],inactive
O=C(O)CC(O)C(=O)O (configuration not stated),outcome,[1],inactive
same,outcome,[2],inactive
O=C(O)c1cc(N=Nc2ccc(S(=O)(=O)Nc3ccccn3)cc2)ccc1O,AC50,[3],0.00807 µM (active)
same,AC50,[4],0.00818 µM (active)
same,outcome,[1],inactive
same,outcome,[2],inactive
same,outcome,[5],inactive
same,AC50,[6],0.0299 µM (active)
same,outcome,[7],inactive
same,outcome,[8],inactive
same,outcome,[9],inactive
same,outcome,[10],inactive
CC[C@H]1CC[C@H](NCc2cc3c(cc2OC)[C@H]2C[C@H]2C(=O)N3C)[C@H](c2ccccc2)N1,AC50,[3],3.07 µM (active)
same,AC50,[4],3.07 µM (active)
same,outcome,[1],inactive
same,outcome,[2],inactive
same,outcome,[5],inactive
same,AC50,[6],3.09 µM (active)
same,outcome,[7],inactive
same,outcome,[8],inactive
same,AC50,[9],7.83 µM (active)
same,AC50,[10],30.9 µM (active)
CCCN(C1CCN(C(=O)C2CCNCC2)CC1)[C@@H]1CCc2ccc(OC)cc2C1,outcome,[3],inactive
same,outcome,[4],inactive
same,outcome,[1],inactive
same,outcome,[2],inactive
same,outcome,[5],inactive
same,outcome,[6],inactive
same,outcome,[7],inactive
same,outcome,[8],inactive
same,outcome,[9],inactive
same,AC50,[10],11.3 µM (active)
COc1ccc2sc(C(=O)Nc3nnn[nH]3)c(OC(C)C)c2c1,outcome,[3],inactive
same,outcome,[4],inactive
same,outcome,[1],inactive
same,outcome,[2],inactive
same,outcome,[5],inactive
same,outcome,[6],inactive
same,outcome,[7],inactive
same,outcome,[8],inactive
same,outcome,[9],inactive
same,outcome,[10],inactive
CCCCC(CC)COC(=O)c1ccc(C(=O)OCC(CC)CCCC)cc1 (configuration not stated),outcome,[1],inactive
same,outcome,[2],inactive
CC(=O)OCCC(C)C,outcome,[1],inactive
same,outcome,[2],inactive
CCCCCCc1ccc(O)cc1O,AC50,[3],12.8 µM (active)
same,AC50,[4],12.9 µM (active)
same,outcome,[1],inactive
same,outcome,[2],inactive
same,outcome,[5],inactive
same,AC50,[6],12.5 µM (active)
same,outcome,[7],inactive
same,AC50,[8],20 µM (active)
same,AC50,[9],30.1 µM (active)
same,AC50,[10],15 µM (active)
CNCc1ccc(NC(=O)c2c[nH]c3c2C(=O)CCC3)cc1,outcome,[1],inactive
same,outcome,[2],inactive
On1ccccc1=S,outcome,[3],inactive
same,outcome,[4],inactive
same,outcome,[1],inactive
same,outcome,[2],inactive
same,outcome,[5],inactive
same,outcome,[6],inactive
same,outcome,[7],inactive
same,outcome,[8],inactive
same,outcome,[9],inactive
same,outcome,[10],inactive
CCCCC(CC)COC(=O)CCCCCCCCC(=O)OCC(CC)CCCC (configuration not stated),outcome,[3],inactive
same,outcome,[4],inactive
same,outcome,[1],inactive
same,outcome,[2],inactive
same,outcome,[6],inactive
same,outcome,[7],inactive
same,outcome,[8],inactive
same,outcome,[9],inactive
same,outcome,[10],inactive
Oc1ccc2c(c1)-c1ccccc1C2,outcome,[1],inactive
same,outcome,[2],inactive
CCOC(=O)CC(CC(=O)OCC)(OC(C)=O)C(=O)OCC,outcome,[1],inactive
same,outcome,[2],inactive
O=C(O)CCN(C1(C(=O)NO)CCCC1)S(=O)(=O)c1ccc(Oc2ccc(F)cc2)cc1,outcome,[3],inactive
same,outcome,[4],inactive
same,outcome,[1],inactive
same,outcome,[2],inactive
same,outcome,[5],inactive
same,outcome,[6],inactive
same,outcome,[7],inactive
same,outcome,[8],inactive
same,outcome,[9],inactive
same,outcome,[10],inactive
CCOC(=O)c1ccc(C2CCC(NC[C@H](O)COc3ccc(O)c(NS(C)(=O)=O)c3)CC2)cc1 (some centres not stated),outcome,[3],inactive
same,outcome,[4],inactive
same,outcome,[1],inactive
same,outcome,[2],inactive
same,outcome,[5],inactive
same,outcome,[6],inactive
same,outcome,[7],inactive
same,outcome,[8],inactive
same,outcome,[9],inactive
same,AC50,[10],30.2 µM (active)
CCCCCCCCCCCCc1ccccc1,outcome,[3],inactive
same,outcome,[4],inactive
same,outcome,[1],inactive
same,outcome,[2],inactive
same,outcome,[6],inactive
same,outcome,[7],inactive
same,outcome,[8],inactive
same,outcome,[10],inactive
CCC(C)(C)C(=O)O[C@H]1C[C@@H](C)C=C2C=C[C@H](C)[C@H](CC[C@@H]3C[C@@H](O)CC(=O)O3)[C@H]21,outcome,[3],inactive
same,outcome,[4],inactive
same,outcome,[6],inactive
same,outcome,[7],inactive
same,outcome,[8],inactive
same,outcome,[9],inactive
same,outcome,[10],inactive
CC(=O)OC[C@H]1O[C@@](COC(C)=O)(O[C@H]2O[C@H](COC(C)=O)[C@@H](OC(C)=O)[C@H](OC(C)=O)[C@H]2OC(C)=O)[C@@H](OC(C)=O)[C@@H]1OC(C)=O,outcome,[1],inactive
same,outcome,[2],inactive
Cn1cnc([N+](=O)[O-])c1Sc1ncnc2nc[nH]c12,outcome,[3],inactive
same,outcome,[4],inactive
same,outcome,[1],inactive
same,outcome,[2],inactive
same,outcome,[5],inactive
same,outcome,[6],inactive
same,outcome,[7],inactive
same,outcome,[8],inactive
same,outcome,[9],inactive
same,outcome,[10],inactive
CC[C@H]1OC(=O)[C@H](C)[C@@H](O[C@H]2C[C@@](C)(OC)[C@@H](O)[C@H](C)O2)[C@H](C)[C@@H](O[C@@H]2O[C@H](C)C[C@H](N(C)C)[C@H]2O)[C@](C)(O)C[C@@H](C)C(=O)[C@H](C)[C@@H](O)[C@]1(C)O,outcome,[3],inactive
same,outcome,[4],inactive
same,outcome,[1],inactive
same,outcome,[2],inactive
same,outcome,[5],inactive
same,outcome,[6],inactive
same,outcome,[7],inactive
same,outcome,[8],inactive
same,outcome,[9],inactive
same,outcome,[10],inactive
